This is part of a sample that, as a whole, favours compounds with a hit. Of some 83,000 tested, about 20% had one in any assay.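 Growth was measured after 48 h exposure to one concentration of compound in 96-well plates. Values under 10 count as active.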 Activity calls are given as the source filed them.
Columns and labels:
Assay in all cases: NCI-60 one-dose screen, 48 h (100 = growth as untreated, 0 = no growth, -100 = all killed)
Settings in all cases: 10 µM
[1] = system: NCI-H23 lung
[2] = system: NCI-H226 lung
[3] = system: NCI-H322M lung
[4] = system: HOP-62 NSCLC
[5] = system: NCI-H460 lung
[6] = system: HOP-92 NSCLC
[7] = system: NCI-H522 lung
[8] = system: A549/ATCC NSCLC
[9] = system: 786-0 renal
[10] = system: COLO 205 colon
[11] = system: DU-145 prostate
[12] = system: K-562 leukemia
[13] = system: MALME-3M melanoma
[14] = system: MDA-MB-231 breast
[15] = system: SF-268 CNS
[16] = system: SF-295 CNS
[17] = system: SF-539 CNS
[18] = system: UACC-257 melanoma
[19] = system: M14 melanoma

Measured: growth

CCOC(=O)c1c(CSc2ccccc2)n(C)c2cc(CN(C)C)c(O)c(CN(C)C)c12
active: [10] -37.8% | [13] -15.3%
inactive: [1] 33.8% | [2] 46.6% | [3] 47.7% | [4] 72.2% | [5] 34.6% | [6] 32.5% | [7] 62.4% | [8] 49.6% | [9] 45.3% | [11] 60.8% | [12] 19.7% | [14] 16% | [15] 71.3% | [16] 46.9% | [17] 50.5% | [18] 54.3% | [19] 47.6%

COc1ccc(-c2cc(C(=O)N=Nc3c(O)[nH]c4ccccc34)c3ccccc3n2)cc1
active: [1] -36.4% | [2] -36% | [3] 6.23% | [4] -42.7% | [5] -70.4% | [6] -46.5% | [8] -37.4% | [9] -40.9% | [10] -5.77% | [11] -92.8% | [13] -54.6% | [14] -58.8% | [15] -0.0948% | [16] 4.82% | [17] -76%
inactive: [7] 24.3% | [12] 25.7% | [18] 47.8% | [19] 11.1%

Cc1ccc2nc(COc3ccc(C(=O)NNC(=S)NC(=O)c4ccccc4)cc3)[nH]c2c1
inactive: [1] 53.3% | [2] 60.7% | [3] 80.7% | [4] 45.4% | [5] 20.5% | [6] 80.6% | [7] 60.5% | [8] 53.9% | [9] 74.4% | [10] 84% | [11] 64.7% | [12] 21.8% | [13] 80.9% | [14] 71.5% | [15] 55.2% | [16] 25.3% | [17] 41.9% | [18] 83.4% | [19] 65.2%

C/C(=N\N=C\c1ccc(Cl)c([N+](=O)[O-])c1)c1ccc2c(c1)Nc1ccccc1S2
active: [2] -25.2% | [5] 1.22% | [13] -3.5%
inactive: [1] 18.2% | [3] 50% | [4] 47.5% | [6] 32.6% | [7] 33.2% | [8] 60.2% | [9] 52.1% | [10] 32.1% | [11] 28.1% | [12] 38.6% | [14] 32.4% | [15] 47.3% | [16] 42.7% | [17] 12.8% | [18] 51.2% | [19] 62.6%

CCOP(=O)(OCC)O[C@H]1CC[C@]2(C)[C@H]3CC[C@@H]4[C@@H]([C@](C)(O)CCC=C(C)C)CC[C@@]4(C)[C@]3(C)CC[C@H]2C1(C)C
active: [6] 2.88% | [7] 1.32% | [10] -33% | [18] 9.27%
inactive: [1] 15.4% | [2] 20.9% | [3] 74.1% | [4] 57.3% | [5] 11.2% | [8] 22.1% | [9] 23.3% | [11] 41.4% | [12] 13% | [13] 40.3% | [14] 13.9% | [15] 45.9% | [16] 32.1% | [17] 42.7% | [19] 29%

O=C(CSc1nnc(-c2ccc3nc(-c4ccc(Cl)cc4)[nH]c3c2)o1)Nc1ccc(Br)cc1
active: [1] -82.9% | [2] -62.9% | [3] -40.8% | [4] -66.9% | [5] -82.7% | [6] -11.3% | [7] -67.9% | [8] -54.9% | [9] -74.9% | [10] 0.691% | [12] 5.15% | [13] -81% | [14] -97.3% | [15] 0.811% | [16] -89.4% | [17] -95.2% | [18] -12.9% | [19] -84.4%
inactive: [11] 11.7%

CCCSc1nc(NC2CC2)c(C#N)c(-c2ccc(OC)cc2)n1
inactive: [1] 96.4% | [2] 99.4% | [3] 89.3% | [4] 84.6% | [5] 85.6% | [6] 77.7% | [7] 93.3% | [8] 71.8% | [9] 77.1% | [10] 134% | [11] 98.1% | [12] 92.4% | [13] 134% | [14] 85% | [15] 80.9% | [16] 78.7% | [17] 85.6% | [18] 107% | [19] 129%

Cc1noc2c(Cc3ccccc3)nn(CC(=O)N/N=C/c3ccc(F)cc3)c(=O)c12
inactive: [1] 78.4% | [2] 29% | [3] 84.6% | [4] 14.7% | [5] 28.9% | [7] 85.8% | [8] 45.3% | [10] 72.5% | [11] 65.2% | [12] 96.7% | [14] 44.3% | [15] 62.6% | [16] 25.9% | [17] 66.9% | [18] 67.4% | [19] 66.1%
active: [6] -12.7% | [9] -2.13% | [13] -1.4%

Cn1cc(/C=N/Nc2cccc(Cl)n2)c2ccccc21
inactive: [1] 69.2% | [2] 68.9% | [3] 89.9% | [4] 75.8% | [5] 63.8% | [6] 42.8% | [7] 74.3% | [8] 76% | [9] 63.7% | [10] 67.7% | [11] 72.5% | [12] 20.2% | [13] 70.7% | [14] 51.6% | [15] 56% | [16] 73.5% | [17] 64.6% | [18] 88.8% | [19] 55.4%

CCCCSc1nc(Nc2ccc(/C(C)=N/NC(N)=S)cc2)c(C#N)c(-c2ccccc2)n1
inactive: [1] 23.7% | [3] 59% | [4] 41.1% | [5] 12.1% | [7] 39.6% | [8] 12.8% | [10] 59.6% | [11] 36.2% | [12] 33% | [13] 35.2% | [14] 18.3% | [15] 67% | [16] 24.7% | [17] 19.3% | [18] 90.3% | [19] 76.6%
active: [2] 4.29% | [6] -19.7% | [9] 3.01%

O=C1N/C(=N\c2nccs2)S/C1=C\c1cccs1
inactive: [1] 38.1% | [2] 19.9% | [3] 45.2% | [4] 33.6% | [5] 14.7% | [6] 68% | [7] 21.2% | [8] 26.8% | [9] 43.2% | [10] 29% | [11] 53.2% | [12] 20.1% | [13] 28.9% | [14] 47.6% | [15] 44.7% | [16] 13.4% | [17] 21.8% | [18] 49.6%
active: [19] 9.09%

CN1CCc2c(sc3ncnc(N/N=C/c4ccc5ccccc5c4)c23)C1
inactive: [1] 66.1% | [2] 86.1% | [3] 97% | [4] 82% | [6] 89.2% | [7] 83.9% | [8] 42.7% | [9] 51% | [10] 36.3% | [11] 68.8% | [12] 13.9% | [13] 91.2% | [14] 48% | [15] 68.9% | [16] 53.9% | [17] 29.1% | [18] 107% | [19] 82%
active: [5] 0.259%

N#Cc1ccc(-c2nn(-c3ccc(C(=O)O)cc3)cc2CNc2cc(Cl)cc(C(F)(F)F)c2)cc1
inactive: [3] 36.4% | [7] 19.5% | [8] 29.7% | [9] 11.5% | [10] 55.7% | [11] 26.7% | [12] 19.4% | [13] 14.7% | [14] 27.7% | [15] 31.9% | [18] 14.9% | [19] 11.3%
active: [1] -12.8% | [2] 4.02% | [4] 6.03% | [5] 6.19% | [6] -26.6% | [16] 9.39% | [17] -26.4%

CN1CCN(c2ccc(C(=O)/C=C/c3cc(C(F)(F)F)ccc3Cl)cc2)CC1
active: [1] -95.3% | [2] -93% | [3] -94.8% | [4] -27.4% | [5] -46.6% | [6] -58.9% | [7] -60.4% | [8] -78.1% | [9] -83.1% | [10] -97% | [11] -62.5% | [12] 2.76% | [13] -95.4% | [14] -95.1% | [15] 1.69% | [16] -89.3% | [17] -100% | [18] -79.7% | [19] -84.9%

CN1C(=O)N(C)C2SC(N/N=C/C=C/c3ccccc3)=NC21 (centres undefined)
inactive: [1] 84.9% | [2] 79.3% | [3] 93.9% | [4] 85.9% | [5] 94.5% | [6] 97.9% | [7] 56.1% | [8] 87.5% | [9] 73.9% | [10] 122% | [11] 84.2% | [12] 25.3% | [13] 66.8% | [14] 82.4% | [15] 75.2% | [16] 72.7% | [17] 75.7% | [18] 83.1% | [19] 54.7%

COc1ccc(/C=C/C(=O)c2ccc(NC(=O)CN3C(=O)NC(C)(c4ccccc4)C3=O)cc2)cc1 (centres undefined)
inactive: [1] 83.8% | [2] 80.3% | [3] 105% | [4] 95.1% | [5] 102% | [6] 120% | [7] 86.8% | [8] 85.9% | [9] 81.2% | [10] 106% | [11] 87.7% | [12] 60.2% | [13] 90.5% | [14] 87% | [15] 67.3% | [16] 76.1% | [17] 80% | [18] 92.4% | [19] 87.9%
